A short description of test [1]: NCI Yeast Anticancer Drug Screen. Data for the rad50 strain (AID 155).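 Also: 0% = growth of vehicle-only cultures of the same strain.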 The note with it: S. cerevisiae rad50 strain growth inhibition; at 50.0 µM; stronger effect = higher value. In a few lines: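 Cells are treated with compound, grown, and their growth is then scored against vehicle-only cultures of the same repair-deficient yeast strain.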
The nature of test [2]: NCI Yeast Anticancer Drug Screen. Data for the mec2-1 strain (AID 157). The note with it: S. cerevisiae mec2-1 strain, at 50.0 µM, stronger effect = higher value. In a few lines:
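Yeast mec2-1 mutant treated with compound. Readout: growth inhibition vs vehicle controls.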

A short description of test [3]: NCI Yeast Anticancer Drug Screen. Data for the sgs1 mgt1 strain (AID 161).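 Also: 0% = growth of cultures given vehicle only.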 Particulars: S. cerevisiae sgs1 mgt1 strain, at 50.0 µM, stronger effect = higher value. Put shortly: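 Genetically altered yeast, compound exposure, growth inhibition relative to vehicle.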
The nature of test [4]: NCI Yeast Anticancer Drug Screen. Data for the cln2 rad14 strain (AID 165).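 Also: 0% = growth equal to vehicle treated cultures.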 Particulars: S. cerevisiae cln2 rad14 strain, at 50.0 µM, stronger effect = higher value. In a few lines:
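cln2 rad14 yeast strain; compound exposure; growth inhibition read vs vehicle controls.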

Test [5] in a line: NCI Yeast Anticancer Drug Screen. Data for the bub3 strain (AID 167). The note with it: S. cerevisiae bub3 mutant strain, at 50.0 µM, stronger effect = higher value. Put shortly:
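Part of a panel of yeast mutants defective in DNA damage repair or cell cycle regulation. Each strain is grown with compound, and inhibition is calculated relative to solvent-treated cultures.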

The nature of test [6]: NCI Yeast Anticancer Drug Screen. Data for the mlh1 rad18 strain (AID 175). Particulars: S. cerevisiae mlh1 rad18 strain growth inhibition; at 50.0 µM; stronger effect = higher value. Put shortly: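 Yeast w/ defined DNA-repair lesions; compound exposure; growth vs vehicle controls → % inhibition.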

Compounds without any hit were thinned out: in the full panel of roughly 79,000, 15% have a hit. Unmarked numbers belong to inactive results. Activity calls are given as the source filed them. Rule as the data show it: active = growth inhibition above about 70%; inactive = the rest.

Turning to `C[S+](C)c1ccc(Cl)cc1`, the growth inhibition in test [1] was -1.45%; in test [2] it was -6.65%; in test [3], -21.2%; in test [4], 17.9%; in test [5], 11.3%; in test [6] it was 8.25%.

With `O=S(=O)(O)CS(=O)(=O)O`, the growth inhibition in test [1] was -21.9%; in test [2], -2.3%; in test [3], 8.3%; in test [4] it was -26.4%; in test [5] it was 4.9%; in test [6] it was -1.15%.

On to `Cc1ccc(NC(=O)CNc2ccc3c(c2)Cc2ccccc2-3)cc1`, for which the growth inhibition was -1.05% in test [1]; 14.6% in test [2]; 24.9% in test [3]; -37.5% in test [4]; 34.5% in test [5]; 27.2% in test [6].

Turning to `O=C1c2ccccc2-c2cccc3ccc(-c4ccccc4)c1c23`, the growth inhibition in test [1] was 4.85%; in test [2] it was 1.9%; in test [3], -10.2%; in test [4] it was -2.85%; in test [5], -7.25%; in test [6] it was 12.5%.

`CC(C)=CCNc1ncnc2c1c(C#N)cn2C1OC(CO)C(O)C1O` (stereo unspecified): the growth inhibition in test [1] is -1.2%; in test [2], -23.7%; in test [3] it was -23.4%; in test [4] it was 15.7%; in test [5], -17.5%; in test [6] it was -5.95%.

As for `O=C(ON=C1c2ccccc2C(Br)C(Br)c2ccccc21)c1ccccc1` (stereo unspecified), the growth inhibition in test [1] is 38%; in test [2] it was 16.9%; in test [3], 35.7%; in test [4] it was 17.6%; in test [5] it was 49%; in test [6], 30.6%.

As for `COc1ccc(N2C(=O)C(=O)N(C)C2=O)c2ccccc12`, the growth inhibition in test [1] was -15.1%; in test [2] it was -26.7%; in test [3], -2%; in test [4], 6.1%; in test [5] it was 2.85%; in test [6], -7.95%.

Consider `CCC(O)C(C)C(O)CC` (stereo unspecified), for which the growth inhibition is 7.9% in test [1]; 14.7% in test [2]; 2.6% in test [3]; 13.3% in test [4]; 13.2% in test [5]; 17.5% in test [6].

Take `O=C(O)CC1CCCc2ccccc2C1=O` (stereo unspecified): the growth inhibition in test [1] is 34.3%; in test [2] it was 46.3%; in test [3], 18.1%; in test [4], 25.9%; in test [5] it was 48.5%; in test [6], 17.9%.

Take `O=c1oc2ccc3ccccc3c2c(-c2ccc(O)cc2)c1-c1ccccc1`: the growth inhibition in test [1] is 98.7% (active); in test [2], 98.5% (active); in test [3] it was 98.9% (active); in test [4], 97.2% (active); in test [5], 98.2% (active); in test [6], 98.7% (active).

For `O=C(CCC(=O)OCC1CCCO1)OCC1CCCO1` (stereo unspecified), the growth inhibition in test [1] was 1.15%; in test [2] it was 2.45%; in test [3] it was 4.7%; in test [4], 4.9%; in test [5], 5.75%; in test [6], -2.8%.

For `c1ccc(-c2cc(CNc3nc4ccccc4s3)on2)cc1`, the growth inhibition is 19.9% in test [1]; 10.7% in test [2]; 9.1% in test [3]; 5.45% in test [4]; -4.55% in test [5]; 9.75% in test [6].

For the molecule `CC1CN(C(=O)Cn2cnc([N+](=O)[O-])n2)CC(C)O1` (stereo unspecified), the growth inhibition is 7.65% in test [1]; 14.2% in test [2]; 2.75% in test [3]; 65.2% in test [4]; 29.8% in test [5]; 12.7% in test [6].

Consider `CCOC(=O)N1C2C(c3ccccc3)=NC(C)(C)N2C(c2ccc([N+](=O)[O-])cc2)N1C(=O)OCC` (stereo unspecified), for which the growth inhibition in test [1] was 17.9%; in test [2], -7%; in test [3], -4.55%; in test [4] it was 15.2%; in test [5], -2.2%; in test [6] it was -2.9%.

Regarding `Cc1cnc2cc(Cl)ccc2c1SCC(=O)O`, the growth inhibition in test [1] is 3.6%; in test [2], -39.7%; in test [3], -42.9%; in test [4] it was -24.4%; in test [5] it was -36.6%; in test [6] it was 1.05%.

With `CC(C)(C)OC(=O)NC(Cc1ccccc1)C(=O)N[C@H]1c2ccsc2/C(=N/O)[C@H]1O` (stereo partly specified), the growth inhibition in test [1] is -9.2%; in test [2] it was -6.95%; in test [3] it was 3.8%; in test [4], 9.15%; in test [5], -4.85%; in test [6] it was 29.9%.

Take `CC(=O)N(C(=O)CC(=O)N/N=C\c1ccc(Br)c(N(CCC#N)CCC#N)c1)c1ccc(Cl)cc1`: the growth inhibition in test [1] was 7.7%; in test [2], 0.6%; in test [3] it was 8.1%; in test [4], -7.8%; in test [5] it was 6.2%; in test [6], -3.35%.

`CO/C=C1/CCc2c(ccc3cc(OC)ccc23)C1=O`: the growth inhibition in test [1] is -1.5%; in test [2], -8.75%; in test [3] it was 10.5%; in test [4], -0.8%; in test [5], 3.2%; in test [6] it was -6.55%.

For `ClNc1nc(NCl)nc(NCl)n1`, the growth inhibition in test [1] is -17.7%; in test [2] it was -25.8%; in test [3] it was -5.1%; in test [4], 2%; in test [5], -9.8%; in test [6], -19.1%.

Take `CCOC(=O)/C(=C\OC(=O)c1ccccc1)NC(=O)Cc1ccccc1`: the growth inhibition in test [1] was -1.9%; in test [2] it was 25.6%; in test [3] it was 22%; in test [4] it was -98.8%; in test [5], 37.2%; in test [6], 23.4%.

With `CC(=O)OCC1OC(n2c(N)c(C#N)c(-c3ccccc3)c(C#N)c2=S)C(OC(C)=O)C(OC(C)=O)C1OC(C)=O` (stereo unspecified), the growth inhibition was 13.4% in test [1]; 11.2% in test [2]; -21.9% in test [3]; -8.8% in test [4]; -14.7% in test [5]; -60.2% in test [6].

The values above are taken from PubChem BioAssay (NCI).
